AHR act = human AHR activation; P35869; activation, % at 5 µM; hit rate 2.5% among 320,000; AHR-responsive luciferase reporter cells, luminescence; in the data active = activation above about 47%;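 note: 0% = vehicle wells and 100% = reference agonist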
Target sequence (P35869 whole entry, looked up): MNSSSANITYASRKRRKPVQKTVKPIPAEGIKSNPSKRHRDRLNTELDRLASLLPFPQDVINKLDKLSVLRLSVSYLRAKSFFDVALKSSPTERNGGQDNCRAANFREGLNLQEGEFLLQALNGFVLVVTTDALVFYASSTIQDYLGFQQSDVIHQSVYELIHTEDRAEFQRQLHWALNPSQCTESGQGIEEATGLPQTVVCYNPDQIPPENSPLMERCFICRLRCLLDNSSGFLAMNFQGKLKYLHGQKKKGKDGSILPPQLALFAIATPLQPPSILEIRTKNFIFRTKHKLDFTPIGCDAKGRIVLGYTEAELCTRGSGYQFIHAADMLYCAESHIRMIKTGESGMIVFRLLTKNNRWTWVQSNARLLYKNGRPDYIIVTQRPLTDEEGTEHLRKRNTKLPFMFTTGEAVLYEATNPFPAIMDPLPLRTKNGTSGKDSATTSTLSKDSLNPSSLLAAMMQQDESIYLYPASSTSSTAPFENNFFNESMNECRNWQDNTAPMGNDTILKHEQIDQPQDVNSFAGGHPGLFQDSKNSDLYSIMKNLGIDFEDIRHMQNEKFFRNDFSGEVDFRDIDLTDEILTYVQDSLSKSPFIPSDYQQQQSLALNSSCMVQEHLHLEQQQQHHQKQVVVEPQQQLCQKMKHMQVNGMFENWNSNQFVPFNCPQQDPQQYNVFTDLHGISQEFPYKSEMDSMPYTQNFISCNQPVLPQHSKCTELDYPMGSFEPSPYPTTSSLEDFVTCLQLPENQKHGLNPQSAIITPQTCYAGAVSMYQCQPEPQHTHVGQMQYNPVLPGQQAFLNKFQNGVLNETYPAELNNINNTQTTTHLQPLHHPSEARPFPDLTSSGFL
NTR1 agonist = NTR1 (human) agonism; P30989; NTR1-U2OS beta-arrestin-GFP spot imaging, agonist mode; activation, % at 20 µM; hit rate 0.17% among 330,000; AID 493036;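 active = activation at or above 40% of the spot to cytoplasm intensity ratio, with at least 20 cells analyzed; inconclusive = wells under 20 cells, flagged as cytotoxic or low count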;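 note: 0% = DMSO without peptide and 100% = 100 nM NTR1 peptide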
NR3A LBD binder = NR3A (human) ligand-binding domain modulation; NR3A LBD differential scanning fluorimetry, Tm shift; 0% = protein alone, 100% = glycine-bound protein; hit rate 2.5% among 340,000; Tm shift relative to glycine control, % at 25 µM;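 active = melting temperature shift of at least 10% of the positive control shift, at one fixed dose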
AI-2 QS mod = modulates the Vibrio harveyi AI-2 quorum sensing system; AID 2094; activity change, % at 7.5 µM; hit rate 0.4% among 300,000; Vibrio harveyi JMH597 AI-2 luminescence/OD600 ratio, 9 h; hits give low values; strain lacks LuxN and CqsS sensors; 0 = neutral-control median; in the data active = activity change below about -75%, passing the limit was not always enough; inconclusive = no clear call, values can overlap the other calls;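 note: luminescence divided by OD600 gain over 9 h not by final OD600 alone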
SUMO Mot1 rescue = SUMOylation pathway inhibition by Mot1-301 growth rescue; S. cerevisiae Mot1-301 growth rescue, ATP luminescence, 38.5C; percent above DMSO median, 100 means doubled; growth rescue, % at 18.8 µM; hit rate 1% among 320,000; AID 2716;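 active = every valid replicate shows activation above 250% relative to neutral control wells; inactive = the rest, any valid replicate at or below 250%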;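 note: OY570 slx delta 5 strain wells were the positive control but not used for scaling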
Cardio protect = protects H9c2 cardiomyocytes from peroxide injury | H2O2 injury protection, ATPLite, 2 h | protection from H2O2 cell death, % at 20 µM | hit rate 0.63% among 360,000 | AID 588492;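 active = compounds giving at least 50% protection of heart cells from peroxide-induced death in the single-dose screen, raw or plate-pattern-corrected value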;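 note: 0% = DMSO wells with peroxide and 100% = DMSO wells without peroxide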
Active calls of the source: *; ? = inconclusive; nt = not tested or not shown. The list is not random: actives were taken first. Their share in the collection is about 6.2%.

SMILES | AHR act | NTR1 agonist | NR3A LBD binder | AI-2 QS mod | SUMO Mot1 rescue | Cardio protect
COc1ccc(S(=O)(=O)N2CCCCCC2)cc1C(=O)Nc1cccc(C)n1 | 5 | 1 | 23* | -3 | -1 | 10
Cc1ccc(/C=N/NS(=O)(=O)c2ccc([N+](=O)[O-])cc2)o1 | -1 | -1 | 0 | -11 | 1 | -4
C=C(C)CN=C1SC(C(=O)Nc2sc3c(c2C(=O)OC)CCC3)C(N)=C1C(N)=O (centres undefined) | 32 | 20 | -1 | 8 | -14 | 5
O=C(N/C(=N\O)c1ccccc1)Nc1ccc(Cl)cc1 | 1 | 0 | 23* | nt | -4 | 5
CCOc1cc(NC(=O)c2ccco2)c(OCC)cc1NC(=O)c1cc(OC)c(OC)c(OC)c1 | 27 | 5 | 1 | 27 | 14 | 15
Cc1cccc(-c2cc3c(N=O)c4ccccc4c-3n[nH]2)c1 | 127* | 4 | 2 | -3 | -33 | -6
Cc1ccc2[nH]c(CNC(=O)c3ccc(F)cc3)cc2c1 | 65* | 0 | -1 | 13 | -6 | -5
Brc1ccc(/C=C/C=N/Nc2nc3ccccc3s2)cc1 | 14 | 6 | 40* | 22 | 2 | -7
CN(C)c1ccc(N=Cc2nc(-c3ccccc3)oc2OC(=O)c2ccccc2)cc1 | 49* | 2 | -5 | 13 | 9 | 3
C/C(=N\NC(=O)c1nnn(-c2nonc2N)c1CN1CCc2ccccc21)c1ccccc1O | 9 | 4 | 1 | 38 | -11 | 58*
Cc1cc(-c2nc3cccnc3s2)ccc1NS(=O)(=O)c1ccc2c(c1)OCCO2 | 48* | -2 | -4 | 2 | -12 | 4
COc1ccc(C(=O)N/N=C\C(C)=C\c2ccccc2)cc1OC | 3 | 2 | 1 | 33 | -9 | 0
O=C(N/N=C/c1ccc([N+](=O)[O-])o1)c1ccc2c(c1)OCO2 | nt | 1 | -1 | -101* | -18 | 0
COc1ccc(OCc2cc(C(=O)NC3CCOC(C)(C)C3)no2)c2ccccc12 (centres undefined) | 67* | 2 | nt | 31 | -3 | -7
N#CC1=C(N)N2C(=C(C#N)C13CCN(Cc1ccccc1)CC3)Nc1ccccc12 | 18 | 0 | -1 | 7 | -1 | 13
COc1ccc(Cc2nnc(NCCO)[nH]c2=O)cc1OC | 0 | 0 | -1 | 9 | 1 | 1
Cc1csc(NC(=O)CSc2nc(=O)[nH]c3c2CCCC3)n1 | 4 | 0 | 0 | 26 | -4 | 0
O=C(O)c1cccc(C(=O)O)c1 | 0 | -1 | -2 | 39 | 384* | 4
COCCCn1c(=O)c2sccc2n2c(CCCC(=O)N(C)Cc3ccco3)nnc12 | 0 | 0 | -3 | 24 | 3 | -3
COc1c([N+](=O)[O-])cc(C(=O)NNC(=O)c2ccc(C)cc2)cc1[N+](=O)[O-] | 0 | 2 | 3 | 10 | 3 | -2
COc1ccc(-c2noc(CN(C)C(=O)c3ccoc3C)n2)cc1 | -2 | 0 | 1 | 15 | -2 | -3
NNc1ncnc2scc(-c3ccc(Cl)cc3)c12 | 30 | 0 | -5 | 1 | -10 | 37
Cc1ccc(S(=O)(=O)N2CCC(C(=O)NNC(=O)c3ccccc3O)CC2)cc1C | 10 | 0 | 0 | 11 | -6 | 12
CC(C)Oc1ccc(CNC(=O)CC(c2ccccc2)c2cc(Cl)ccc2O)cc1 (centres undefined) | -1 | 51* | 10 | 42 | -4 | -19
O=C(O)CC1S/C(=N/N=C/C=C/c2ccccc2)NC1=O (centres undefined) | -1 | -1 | 0 | 28 | -5 | 0
SMILES | AHR act | NTR1 agonist | NR3A LBD binder | AI-2 QS mod | SUMO Mot1 rescue | Cardio protect
CCOC(=O)c1sc(Nc2ccc(Br)cc2)nc1C | 14 | 8 | 14* | -57 | -4 | -13
O=C(NCC1CCCO1)c1cc(Br)c(Br)s1 (centres undefined) | -1 | 0 | 0 | 19 | 2 | -1
COc1ccc([C@H]2CC(=O)C=C(c3ccc4ncccc4c3)C2)cc1OC | 0 | 0 | 0 | nt | -6 | 2
Cc1ccc2[nH]c(=O)c(C(c3nnnn3CC3CCCO3)N3CCc4ccccc4C3)cc2c1 (centres undefined) | 7 | 2 | 0 | 5 | -7 | 17
Cc1ccc(Sc2ncccc2C(=O)O)cc1C | 2 | 1 | 0 | -86* | -13 | 7
O=C(O)c1c(C(=O)N2N=C3/C(=C/c4ccccc4)CCCC3C2c2ccccc2)cccc1[N+](=O)[O-] (centres undefined) | 78* | -1 | -1 | 7 | -8 | -1
O=C(N/C(=C\c1cccc([N+](=O)[O-])c1)C(=O)N1CCOCC1)c1cccc(Br)c1 | 6 | 1 | 3 | 1 | -6 | 16
O=C1NCCCN1C1OC(CO)C(O)C1O (centres undefined) | nt | nt | nt | nt | nt | -4
CCCCCNc1nc(N2CCCC2)c2c(c1C#N)CCN(C)C2 | 60* | 6 | 1 | 13 | 10 | -3
COC(=O)c1cc2ccsc2n1Cc1ccccc1F | 1 | 3 | 17* | 13 | -1 | -4
Oc1cc(Br)ccc1C=Nc1ccc(N2CCCCC2)cc1 | 2 | 0 | 1 | 8 | -19 | 33
Clc1ccccc1OCc1nc(-c2ccc(Br)o2)no1 | 61* | -3 | -17 | -61 | 8 | -17
CCOC(=O)c1cc(C#N)c(Oc2ccccc2)nc1-c1ccccc1 | 13 | 3 | 13* | 0 | 8 | -24
CCCCCCCC/C=C\CCCCCCCC(=O)NCCO | -1 | 1 | 10* | nt | 9 | -3
COc1ccccc1CNC(=O)CN1C(=O)NC2(CCC(C)CC2)C1=O (centres undefined) | 0 | -1 | -1 | nt | -12 | -2
CSc1cc(C)n(-c2ccccc2)c(=S)c1C(C)=O | -2 | 0 | 12* | -3 | 20 | 10
CCCCCCOC(=O)C[N+](C)(C)CCOC1CC2CCC1(C)C2(C)C (centres undefined) | 0 | 40* | -3 | 14 | -38 | 4
CCc1nc(Nc2ccccc2)c2oc3ccccc3c2n1 | 22 | 1 | -11 | 6 | nt | 2
CC(NC(=O)Cn1nc(C(=O)O)c2ccccc2c1=O)c1ccccc1 (centres undefined) | 1 | 0 | -2 | 22 | 18 | 81*
COc1cccc(-c2nn3c(-c4ccco4)nnc3s2)c1 | -2 | 2 | -2 | 33 | 14 | 73*
O=C(Nc1ccc(S(=O)(=O)Nc2cnc3ccccc3n2)cc1)c1ccc(Cl)c([N+](=O)[O-])c1 | 1 | 1 | 24* | 33 | 8 | -5
Cc1cc(NC(=O)CN2C(=O)NC(c3ccccc3)(c3ccc(C)c(C)c3)C2=O)no1 (centres undefined) | -1 | 2 | 1 | nt | -10 | 22
N/C(=N\OC(=O)c1cccc([N+](=O)[O-])c1)c1cccnc1 | 114* | 2 | -4 | 19 | -14 | 3

Assay outcomes from PubChem BioAssay.
